Measurements as given in PubChem BioAssay AID1159580 (chemical genetic matrix, 2015).
Values joined by “and” are separate entries in the source; they are usually repeats but may differ in a detail not shown here. Equal entries are not always repeated. The whole screen tested about 5,500 compounds, of which about 2,000 (36%) were called active. About 18% were inconclusive and are not listed. Cut-off read from the data, not from the text of the source: active = normalized growth mostly below about 0.91 (no sharp cut-off); inconclusive = no clear call, values can overlap the other calls; inactive = mostly above about 0.92. This is one part of the list.

Assay: chemical genetic growth profiling, strain panel (AID 1159580);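 note: tested at 20 µM; growth read once vehicle control cultures reached saturation at 30 °C; 1 = growth at the plate median or of vehicle wells; lower values mean less growth of the strain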
Conditions: growth OD
[1] = S. cerevisiae deletion strains, locus YBR021W, strain FUR4, stronger effect = lower value
[2] = S. cerevisiae deletion strains, locus YBR229C, strain ROT2, stronger effect = lower value
[3] = S. cerevisiae deletion strains, locus YCL029C, strain bik1, stronger effect = lower value
[4] = S. cerevisiae deletion strains, locus YDL035C, strain GPR1, stronger effect = lower value
[5] = S. cerevisiae deletion strains, locus YDL074C, strain BRE1, stronger effect = lower value
[6] = S. cerevisiae deletion strains, locus YDL101C, strain DUN1, stronger effect = lower value
[7] = S. cerevisiae deletion strains, locus YDL134C, strain PPH21, stronger effect = lower value
[8] = S. cerevisiae deletion strains, locus YDL185W, strain tfp1, stronger effect = lower value
[9] = S. cerevisiae deletion strains, locus YDL192W, strain arf1, stronger effect = lower value
[10] = S. cerevisiae deletion strains, locus YDR101C, strain arx1, stronger effect = lower value
[11] = S. cerevisiae deletion strains, locus YDR162C, strain NBP2, stronger effect = lower value
[12] = S. cerevisiae deletion strains, locus YDR318W, strain mcm21, stronger effect = lower value
[13] = S. cerevisiae deletion strains, locus YDR388W, stronger effect = lower value
[14] = S. cerevisiae deletion strains, locus YDR502C, strain sam2, stronger effect = lower value
[15] = S. cerevisiae deletion strains, locus YER110C, stronger effect = lower value
[16] = S. cerevisiae deletion strains, locus YER155C, strain BEM2, stronger effect = lower value
[17] = S. cerevisiae deletion strains, locus YER167W, strain BCK2, stronger effect = lower value
[18] = S. cerevisiae deletion strains, locus YGL078C, strain dbp3, stronger effect = lower value
[19] = S. cerevisiae deletion strains, locus YGL086W, strain mad1, stronger effect = lower value
[20] = S. cerevisiae deletion strains, locus YGL248W, strain PDE1, stronger effect = lower value
[21] = S. cerevisiae deletion strains, locus YGR135W, strain pre9, stronger effect = lower value
[22] = S. cerevisiae deletion strains, locus YGR252W, strain gcn5, stronger effect = lower value
[23] = S. cerevisiae deletion strains, locus YHR030C, strain SLT2, stronger effect = lower value
[24] = S. cerevisiae deletion strains, locus YHR079C, strain IRE1 (second series), stronger effect = lower value
[25] = S. cerevisiae deletion strains, locus YHR094C, strain hxt1, stronger effect = lower value
[26] = S. cerevisiae deletion strains, locus YHR129C, strain ARP1, stronger effect = lower value
[27] = S. cerevisiae deletion strains, locus YHR200W, strain rpn10, stronger effect = lower value
[28] = S. cerevisiae deletion strains, locus YIL066C, strain RNR3, stronger effect = lower value
[29] = S. cerevisiae deletion strains, locus YIL073C, strain SPO22, stronger effect = lower value
[30] = S. cerevisiae deletion strains, locus YIL125W, strain kgd1, stronger effect = lower value
[31] = S. cerevisiae deletion strains, locus YIR030C, strain dcg1, stronger effect = lower value
[32] = S. cerevisiae deletion strains, locus YJL095W, strain BCK1, stronger effect = lower value
[33] = S. cerevisiae deletion strains, locus YJL134W, strain LCB3, stronger effect = lower value
[34] = S. cerevisiae deletion strains, locus YJL168C, strain set2, stronger effect = lower value
[35] = S. cerevisiae deletion strains, locus YJL187C, strain SWE1 (second series), stronger effect = lower value
[36] = S. cerevisiae deletion strains, locus YJR043C, strain POL32, stronger effect = lower value
[37] = S. cerevisiae deletion strains, locus YJR075W, strain HOC1, stronger effect = lower value
[38] = S. cerevisiae deletion strains, locus YKL009W, strain mrt4, stronger effect = lower value
[39] = S. cerevisiae deletion strains, locus YKL068W, stronger effect = lower value
[40] = S. cerevisiae deletion strains, locus YKL085W, strain MDH1 (second series), stronger effect = lower value
[41] = S. cerevisiae deletion strains, locus YKL085W, strain MDH1, stronger effect = lower value
[42] = S. cerevisiae deletion strains, locus YKL190W, strain CNB1, stronger effect = lower value
[43] = S. cerevisiae deletion strains, locus YKR001C, strain vps1, stronger effect = lower value
[44] = S. cerevisiae deletion strains, locus YLR039C, strain RIC1, stronger effect = lower value
[45] = S. cerevisiae deletion strains, locus YLR058C, strain SHM2, stronger effect = lower value
[46] = S. cerevisiae deletion strains, locus YLR102C, strain apc9, stronger effect = lower value
[47] = S. cerevisiae deletion strains, locus YLR268W, strain sec22, stronger effect = lower value
[48] = S. cerevisiae deletion strains, locus YLR330W, strain CHS5, stronger effect = lower value
[49] = S. cerevisiae deletion strains, locus YLR371W, strain rom2, stronger effect = lower value
[50] = S. cerevisiae deletion strains, locus YLR418C, strain cdc73, stronger effect = lower value
[51] = S. cerevisiae deletion strains, locus YML016C, strain PPZ1, stronger effect = lower value
[52] = S. cerevisiae deletion strains, locus YML032C, strain rad52, stronger effect = lower value
[53] = S. cerevisiae deletion strains, locus YML124C, strain tub3, stronger effect = lower value
[54] = S. cerevisiae deletion strains, locus YMR078C, strain ctf18, stronger effect = lower value
[55] = S. cerevisiae deletion strains, locus YMR223W, strain ubp8, stronger effect = lower value
[56] = S. cerevisiae deletion strains, locus YMR307W, strain GAS1, stronger effect = lower value
[57] = S. cerevisiae deletion strains, locus YNL067W, strain RPL9B, stronger effect = lower value
[58] = S. cerevisiae deletion strains, locus YNL153C, strain GIM3, stronger effect = lower value
[59] = S. cerevisiae deletion strains, locus YNL233W, strain BNI4, stronger effect = lower value
[60] = S. cerevisiae deletion strains, locus YNL250W, strain rad50, stronger effect = lower value
[61] = S. cerevisiae deletion strains, locus YNL271C, strain bni1, stronger effect = lower value
[62] = S. cerevisiae deletion strains, locus YNL298W, strain CLA4, stronger effect = lower value
[63] = S. cerevisiae deletion strains, locus YNL307C, strain MCK1, stronger effect = lower value
[64] = S. cerevisiae deletion strains, locus YNR052C, strain pop2, stronger effect = lower value
[65] = S. cerevisiae deletion strains, locus YOL006C, strain TOP1, stronger effect = lower value
[66] = S. cerevisiae deletion strains, locus YOL012C, strain htz1
[67] = S. cerevisiae deletion strains, locus YOL147C, strain pex11, stronger effect = lower value
[68] = S. cerevisiae deletion strains, locus YOR061W, strain CKA2, stronger effect = lower value
[69] = S. cerevisiae deletion strains, locus YOR069W, strain VPS5, stronger effect = lower value
[70] = S. cerevisiae deletion strains, locus YOR136W, strain idh2, stronger effect = lower value
[71] = S. cerevisiae deletion strains, locus YOR144C, strain elg1, stronger effect = lower value
[72] = S. cerevisiae deletion strains, locus YOR184W, strain ser1, stronger effect = lower value
[73] = S. cerevisiae deletion strains, locus YOR316C, strain cot1, stronger effect = lower value
[74] = S. cerevisiae deletion strains, locus YPR119W, strain clb2, stronger effect = lower value
[75] = S. cerevisiae deletion strains, locus YPR141C, strain kar3, stronger effect = lower value
[76] = S. cerevisiae deletion strains, locus YPR163C, strain tif3, stronger effect = lower value
[77] = S. cerevisiae deletion strains, locus YPR167C, strain met16, stronger effect = lower value
[78] = S. cerevisiae deletion strains, strain wtn01, stronger effect = lower value

Measured: normalized growth

CC(=O)OC1CC[C@@]2(C)C(CC[C@]3(C)C2CCC2C4CC(C)(C)CCC4(C(=O)O)CC[C@]23C)C1(C)C (some centres not stated)
inactive: [1] 1.02 | [2] 0.998 | [3] 0.968 | [4] 1.06 | [5] 1.05 | [6] 0.985 | [7] 1.03 | [8] 0.934 | [9] 1.01 | [10] 1.02 | [11] 1.01 | [12] 0.993 | [13] 0.975 | [14] 0.999 | [15] 0.971 | [16] 0.985 | [17] 0.998 | [18] 0.974 | [19] 1.01 | [20] 1.04 | [21] 0.972 | [22] 1.05 | [23] 1.01 | [24] 0.975 | [25] 0.978 | [26] 1.03 | [27] 0.999 | [28] 1.01 | [29] 0.986 | [30] 0.979 | [31] 0.974 | [32] 1.03 | [33] 0.994 | [34] 0.977 | [35] 1.01 | [36] 1.07 | [37] 1 | [38] 0.966 | [39] 1.02 | [40] 1.01 | [41] 1.01 | [42] 0.996 | [43] 1.01 | [44] 1.11 | [45] 1.02 | [46] 0.973 | [47] 0.998 | [48] 0.996 | [49] 0.968 | [50] 1.02 | [51] 1 | [52] 0.987 | [53] 0.991 | [54] 0.968 | [55] 0.976 | [56] 1.25 | [57] 0.989 | [58] 0.998 | [59] 1.03 | [60] 0.92 | [61] 0.995 | [62] 0.992 | [63] 1.01 | [64] 0.992 | [65] 1.25 | [66] 1.01 | [67] 0.979 | [68] 1 | [69] 1 | [70] 0.983 | [71] 0.989 | [72] 1.08 | [73] 0.964 | [74] 0.951 | [75] 0.975 | [76] 0.985 | [77] 0.99 | [78] 1.01

C[C@@H]1OC(O[C@H]2[C@H](O)[C@@H](O)[C@H](OC[C@H]3O[C@@H](OC(=O)[C@]45CCC(C)(C)CC4C4=CCC6[C@@]7(C)CC[C@H](OC8OC[C@H](O)[C@H](O)[C@H]8OC8O[C@@H](C)[C@H](O)[C@@H](O)[C@H]8O)[C@@](C)(CO)C7CC[C@@]6(C)[C@]4(C)CC5)[C@H](O)[C@@H](O)[C@@H]3O)O[C@@H]2CO)[C@H](O)[C@H](O)[C@H]1O (some centres not stated)
inactive: [1] 0.991 | [2] 0.987 | [3] 0.985 | [4] 1 | [5] 0.99 | [6] 0.992 | [7] 1.02 | [8] 0.97 | [9] 0.985 | [10] 0.995 | S. cerevisiae deletion strains, locus YDR150W, strain NUM1, stronger effect = lower value 0.998 | [11] 1.02 | [12] 0.993 | [13] 0.986 | [14] 0.99 | S. cerevisiae deletion strains, locus YEL061C, strain CIN8, stronger effect = lower value 0.993 | [15] 0.986 | [16] 0.989 | [17] 1 | [18] 0.985 | [19] 1.01 | [20] 0.991 | [21] 0.993 | S. cerevisiae deletion strains, locus YGR229C, strain SMI1, stronger effect = lower value 1.01 | [22] 0.987 | [23] 0.997 and 1.02 | [24] 0.993 | S. cerevisiae deletion strains, locus YHR079C, strain IRE1, stronger effect = lower value 1.01 | [25] 0.996 | [26] 0.99 | [27] 0.997 | [28] 1 | [29] 0.993 | [30] 0.983 | [31] 1 | [32] 1.01 and 0.985 | [33] 0.991 | [34] 0.991 | [35] 0.997 | [36] 1.02 | S. cerevisiae deletion strains, locus YJR066W, strain TOR1, stronger effect = lower value 0.967 | [37] 1.02 | [38] 0.968 | [39] 0.98 | [40] 1 | [41] 1 | [42] 0.995 | [43] 0.984 | [44] 1.04 | [45] 0.988 | [46] 0.993 | S. cerevisiae deletion strains, locus YLR113W, strain HOG1, stronger effect = lower value 0.992 | S. cerevisiae deletion strains, locus YLR262C, strain YPT6, stronger effect = lower value 1.03 | [47] 0.992 | [48] 0.989 | S. cerevisiae deletion strains, locus YLR342W, strain FKS1 (second series), stronger effect = lower value 1.01 | [49] 0.986 | [50] 0.992 | [51] 0.987 | [52] 0.986 | [53] 0.991 | [54] 0.985 | [55] 0.98 | S. cerevisiae deletion strains, locus YMR263W, strain SAP30, stronger effect = lower value 1.01 | [56] 1.06 | [57] 1.01 | S. cerevisiae deletion strains, locus YNL128W, strain TEP1, stronger effect = lower value 0.994 | [58] 1.02 | S. cerevisiae deletion strains, locus YNL183C, strain NPR1, stronger effect = lower value 0.983 | [59] 1 | [60] 0.971 | [61] 0.987 | [62] 0.993 | [63] 0.989 | [64] 0.978 | [65] 0.946 | [66] 0.966 | [67] 0.997 | [68] 0.984 | [69] 0.991 | [70] 0.979 | [71] 0.997 | [72] 1.01 | S. cerevisiae deletion strains, locus YOR231W, strain MKK1, stronger effect = lower value 0.983 | [73] 0.983 | S. cerevisiae deletion strains, locus YPL055C, strain LGE1, stronger effect = lower value 1.02 | S. cerevisiae deletion strains, locus YPL241C, strain CIN2, stronger effect = lower value 0.997 | S. cerevisiae deletion strains, locus YPL256C, strain CLN2, stronger effect = lower value 1.04 | [74] 0.991 | [75] 0.982 | [76] 0.994 | [77] 0.985 | [78] 1 | S. cerevisiae strains, strain wild type, stronger effect = lower value 0.994
